In PubChem BioAssay AID1159580 (chemical genetic matrix, 2015):
Among all 5,500 compounds or so, about 2,000 (36%) were called active. About 18% were inconclusive and are not listed. No stated cut-off is given here; in the data, active means normalized growth mostly below about 0.91 (no sharp cut-off); inconclusive means no clear call, values can overlap the other calls; inactive means mostly above about 0.92. The list shows a part of the results.

Test: chemical genetic growth profiling, strain panel (AID 1159580);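 further: tested at 20 µM; growth read once vehicle control cultures reached saturation at 30 °C; 1 = growth at the plate median or of vehicle wells; lower values mean less growth of the strain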
Conditions: growth OD

Measured: normalized growth

CC[C@@H](C(=O)C(C)[C@@H](O)[C@H](C)CCc1ccc(C)c(O)c1C(=O)O)C1OC(CC)(C2CC[C@](O)(CC)[C@H](C)O2)C[C@@H]1C (some centres undefined)
inactive: S. cerevisiae deletion strains, locus YJR043C, strain POL32, active compounds read low 1.02 | S. cerevisiae deletion strains, locus YJR066W, strain TOR1, active compounds read low 0.928 | S. cerevisiae deletion strains, locus YJR075W, strain HOC1, active compounds read low 1.01 | S. cerevisiae deletion strains, locus YKL068W, active compounds read low 1 | S. cerevisiae deletion strains, locus YKL160W, strain elf1, active compounds read low 1.05 | S. cerevisiae deletion strains, locus YKL190W, strain CNB1, active compounds read low 1 | S. cerevisiae deletion strains, locus YKR001C, strain vps1, active compounds read low 1.04 | S. cerevisiae deletion strains, locus YKR026C, strain gcn3, active compounds read low 1.07 | S. cerevisiae deletion strains, locus YKR091W, strain srl3, active compounds read low 1.07 | S. cerevisiae deletion strains, locus YLL026W, active compounds read low 1.06 | S. cerevisiae deletion strains, locus YLL041C, strain sdh2, active compounds read low 1.05 | S. cerevisiae deletion strains, locus YLR027C, strain aat2, active compounds read low 1.05 | S. cerevisiae deletion strains, locus YLR039C, strain RIC1, active compounds read low 1.26 | S. cerevisiae deletion strains, locus YLR058C, strain SHM2, active compounds read low 1.02 | S. cerevisiae deletion strains, locus YLR102C, strain apc9, active compounds read low 1.03 | S. cerevisiae deletion strains, locus YLR113W, strain HOG1, active compounds read low 0.964 | S. cerevisiae deletion strains, locus YLR221C, strain rsa3, active compounds read low 1.06 | S. cerevisiae deletion strains, locus YLR258W, strain gsy2, active compounds read low 1.06 | S. cerevisiae deletion strains, locus YLR262C, strain YPT6 (second series), active compounds read low 1.08 | S. cerevisiae deletion strains, locus YLR262C, strain YPT6, active compounds read low 1.34 | S. cerevisiae deletion strains, locus YLR268W, strain sec22, active compounds read low 0.996 | S. cerevisiae deletion strains, locus YLR320W, strain mms22, active compounds read low 1.05 | S. cerevisiae deletion strains, locus YLR330W, strain CHS5, active compounds read low 1.04 | S. cerevisiae deletion strains, locus YLR342W, strain FKS1 (second series), active compounds read low 0.97 | S. cerevisiae deletion strains, locus YLR342W, strain FKS1, active compounds read low 1.05 | S. cerevisiae deletion strains, locus YLR357W, strain rsc2, active compounds read low 1.12 | S. cerevisiae deletion strains, locus YLR370C, strain arc18, active compounds read low 1.04 | S. cerevisiae deletion strains, locus YLR371W, strain rom2, active compounds read low 1 | S. cerevisiae deletion strains, locus YLR384C, strain iki3, active compounds read low 1.08 | S. cerevisiae deletion strains, locus YLR418C, strain cdc73, active compounds read low 0.959 | S. cerevisiae deletion strains, locus YML016C, strain PPZ1, active compounds read low 1.03 | S. cerevisiae deletion strains, locus YML032C, strain rad52, active compounds read low 1 | S. cerevisiae deletion strains, locus YML120C, strain ndi1, active compounds read low 1.07 | S. cerevisiae deletion strains, locus YML124C, strain tub3, active compounds read low 1.03 | S. cerevisiae deletion strains, locus YMR058W, strain fet3, active compounds read low 1.04 | S. cerevisiae deletion strains, locus YMR078C, strain ctf18, active compounds read low 1.06 | S. cerevisiae deletion strains, locus YMR125W, strain sto1, active compounds read low 1.08 | S. cerevisiae deletion strains, locus YMR129W, active compounds read low 1.07 | S. cerevisiae deletion strains, locus YMR205C, strain PFK2, active compounds read low 1.04 | S. cerevisiae deletion strains, locus YMR223W, strain ubp8, active compounds read low 0.996 | S. cerevisiae deletion strains, locus YMR307W, strain GAS1, active compounds read low 0.967 | S. cerevisiae deletion strains, locus YNL067W, strain RPL9B, active compounds read low 1.02 | S. cerevisiae deletion strains, locus YNL071W, strain lat1, active compounds read low 1.06 | S. cerevisiae deletion strains, locus YNL153C, strain GIM3, active compounds read low 1.04 | S. cerevisiae deletion strains, locus YNL183C, strain NPR1, active compounds read low 0.923 | S. cerevisiae deletion strains, locus YNL209W, strain ssb2, active compounds read low 1.07 | S. cerevisiae deletion strains, locus YNL233W, strain BNI4, active compounds read low 1.02 | S. cerevisiae deletion strains, locus YNL248C, strain rpa49, active compounds read low 1.05 | S. cerevisiae deletion strains, locus YNL250W, strain rad50, active compounds read low 0.997 | S. cerevisiae deletion strains, locus YNL271C, strain bni1, active compounds read low 0.996 | S. cerevisiae deletion strains, locus YNL298W, strain CLA4, active compounds read low 0.978 | S. cerevisiae deletion strains, locus YNL307C, strain MCK1, active compounds read low 1.05 | S. cerevisiae deletion strains, locus YNL322C, strain KRE1 (second series), active compounds read low 1.08 | S. cerevisiae deletion strains, locus YNL322C, strain KRE1, active compounds read low 1.02 | S. cerevisiae deletion strains, locus YNR049C, strain mso1, active compounds read low 1.07 | S. cerevisiae deletion strains, locus YNR052C, strain pop2, active compounds read low 1.01 | S. cerevisiae deletion strains, locus YOL006C, strain TOP1, active compounds read low 0.716 | S. cerevisiae deletion strains, locus YOL012C, strain htz1 1.09 | S. cerevisiae deletion strains, locus YOL147C, strain pex11, active compounds read low 1.02 | S. cerevisiae deletion strains, locus YOR001W, strain rrp6, active compounds read low 1.01 | S. cerevisiae deletion strains, locus YOR061W, strain CKA2, active compounds read low 1 | S. cerevisiae deletion strains, locus YOR069W, strain VPS5, active compounds read low 1.02 | S. cerevisiae deletion strains, locus YOR070C, strain gyp1, active compounds read low 1.06 | S. cerevisiae deletion strains, locus YOR080W, strain dia2, active compounds read low 1.06 | S. cerevisiae deletion strains, locus YOR083W, strain WHI5, active compounds read low 1.07 | S. cerevisiae deletion strains, locus YOR136W, strain idh2, active compounds read low 1.02 | S. cerevisiae deletion strains, locus YOR144C, strain elg1, active compounds read low 1.02 | S. cerevisiae deletion strains, locus YOR184W, strain ser1, active compounds read low 0.997 | S. cerevisiae deletion strains, locus YOR231W, strain MKK1, active compounds read low 0.963 | S. cerevisiae deletion strains, locus YOR265W, strain rbl2, active compounds read low 1.05 | S. cerevisiae deletion strains, locus YOR290C, strain snf2, active compounds read low 1.06 | S. cerevisiae deletion strains, locus YOR316C, strain cot1, active compounds read low 1.03 | S. cerevisiae deletion strains, locus YPL051W, strain arl3, active compounds read low 0.944 | S. cerevisiae deletion strains, locus YPL078C, strain atp4, active compounds read low 1.05 | S. cerevisiae deletion strains, locus YPL106C, strain sse1, active compounds read low 1.09 | S. cerevisiae deletion strains, locus YPL240C, strain hsp82, active compounds read low 1.06 | S. cerevisiae deletion strains, locus YPL256C, strain CLN2, active compounds read low 0.982 | S. cerevisiae deletion strains, locus YPR119W, strain clb2, active compounds read low 1.05 | S. cerevisiae deletion strains, locus YPR141C, strain kar3, active compounds read low 1.02 | S. cerevisiae deletion strains, locus YPR163C, strain tif3, active compounds read low 1.07 | S. cerevisiae deletion strains, locus YPR167C, strain met16, active compounds read low 1.02 | S. cerevisiae deletion strains, strain wtn01, active compounds read low 1.02 | S. cerevisiae strains, strain wild type, active compounds read low 1.01
active: S. cerevisiae deletion strains, locus YKL085W, strain MDH1 (second series), active compounds read low 1.28 [resistant] | S. cerevisiae deletion strains, locus YKL085W, strain MDH1, active compounds read low 1.28 [resistant] | S. cerevisiae deletion strains, locus YLL001W, strain dnm1, active compounds read low 1.1 [resistant] | S. cerevisiae deletion strains, locus YMR231W, strain pep5, active compounds read low 0.208 | S. cerevisiae deletion strains, locus YOR106W, strain vam3, active compounds read low 0.557 | S. cerevisiae deletion strains, locus YOR270C, strain vph1, active compounds read low 0.597
